Among the data in ChEMBL document CHEMBL4513216, “Probing the Open Global Health Chemical Diversity Library for Multistage-Active Starting Points for Next-Generation Antimalarials” (ACS Infect Dis, 2020) are INHIBITION values, retold here.

Out of some 69,000 compounds screened, about 8,600 (12%) showed an effect of 50% or more. This excerpt belongs to a sample that is enriched for strong results.

The subject of this experiment is Plasmodium berghei. The experiment is described as follows: Screen against P. berghei liver stage (PbLuc), transformed with Luciferase, at 10uM. The experiment is classed as functional, HepG2. As to conditions: tested at 10 uM.
Regarding `N[C@H]1CN(S(=O)(=O)Cc2ccccc2)C[C@@H]1C1CC1`, the INHIBITION is reported as -28.7%.
The figure for `Cc1nc(CN2CCc3ncnc(-c4ccsc4)c3CC2)cs1` is 60.2%.
As to `Cc1cc(C)n(CCCNC(=O)NCc2c(C)cc(C)[nH]c2=O)n1`, the INHIBITION is recorded as 38.9%.
As to `CCn1nc(C)c2nc(C)nc(NCCc3ccc(C)cc3)c21`, the INHIBITION amounted to 62.7%.
As to `CC(O)CNCc1ccc(OCc2ccc3c(c2)OCCO3)cc1` (centres undefined), the INHIBITION is listed as 72.6%.
With `Cc1nc(C(=O)N2CCN(S(=O)(=O)N(C)C)CC2)c(-c2ccccc2)s1`, the INHIBITION is given as 36.6%.
Consider `COCC(=O)N1CCC2(CCN(Cc3ccccn3)CC2)CC1`, for which the INHIBITION is recorded as 56.9%.
On to `CC(=O)c1sc(Nc2ccc(Cl)cn2)nc1C`, for which the INHIBITION came out at -9.27%.
The figure for `COc1ccccc1CN1CCC(c2nccc(C)n2)C1` (centres undefined) is 38.3%; for `Cn1nc(Cn2cccn2)c2c1CN(Cc1ccsc1)C2` it is -41.8%.
In the case of `Cc1nc(N2CCCC2)ncc1-c1cc(O)nc(N2CCCC2)n1`, the INHIBITION was -11.1%.
With `O=C(NC1CCN(c2ncccc2F)C1)c1cccc(-n2ccnn2)c1` (centres undefined), the INHIBITION is -20.8%.
On to `Cc1nc(Nc2ncccn2)cc(C2CCCN2CC(C)C)n1` (centres undefined), for which the INHIBITION worked out at 56.3%.
Turning to `COc1ccc(CNC(=O)NC2CCN(C)CC2)c(C(F)(F)F)c1`, the INHIBITION was 33.8%.
As to `CCOC(CC)C(=O)NCCC(=O)N1CCN(c2ncccn2)CC1` (centres undefined), the INHIBITION is on record as -18.2%.
As to `CN(C)CCOc1ccc(N(C)S(=O)(=O)c2cnn(C)c2)cc1`, the INHIBITION is recorded as 32.3%.
With `COc1cc(C2CC(=O)Oc3cc(C)[nH]c(=O)c32)ccc1OCC(=O)O` (centres undefined), the INHIBITION was 13.1%.
As for `COCc1nc(C(=O)NS(=O)(=O)c2ccc(F)c(F)c2)cs1`, the INHIBITION is listed as 21.1%.
The figure for `CCCS(=O)(=O)N1CCCN(CCCOC)CC1` is -13.6%; for `CCSc1ccccc1C(=O)NCCN1CCC(c2cccs2)CC1` it is 38%.
Consider `CC(=O)Nc1ccc(C(=O)NCCCn2cccc2)cc1`, for which the INHIBITION turned out to be 18.7%.
Take `O=C(Nc1ccc(CCN2CCOCC2)cc1)C1CCC1`: the INHIBITION is given as 26.25%.
For the molecule `Oc1cc(C2CCCCN2Cc2ccsc2)nc(-c2ccncc2)n1` (centres undefined), the INHIBITION was found to be 10.9%.
The figure for `CCC(C)c1noc(C2CCN(C(=O)Cn3nc(C)cc3C)CC2)n1` (centres undefined) is 40.8%; for `Cc1ccc(=O)n(CC2(O)CCN(Cc3ccoc3)CC2)n1` it is -59.9%.
As to `CC(C)OCc1cccc(NC(=O)N(C)Cc2ncnn2C)c1`, the INHIBITION worked out at 45.8%.
For the molecule `CCN(C(=O)c1ccc2nnc(C3CCN(C)C3)n2c1)C(C)C` (centres undefined), the INHIBITION stood at 27.6%.
`CCC1(c2ccc(NS(=O)(=O)N(C)C)cc2)CCC(=O)NC1=O` (centres undefined): the INHIBITION is reported as 18.9%.
`CNc1snc(C)c1C(=O)N1CCCC(n2nc(C)nc2C)C1` (centres undefined): the INHIBITION is recorded as 19.4%.
As to `C[C@@H](NC(=O)c1cnccn1)c1c(-c2ccc(Cl)cc2)noc1C(=O)O`, the INHIBITION is given as 26%.
On to `O=C(NCCNc1ncccn1)C1CCCC1`, for which the INHIBITION is 26.4%.
Consider `CC(=O)N1CCN(C(=O)c2ccc(Sc3ccccn3)cc2)CC1`, for which the INHIBITION was found to be 14.4%.
The figure for `Cc1cc(-c2nn(C)c(Cl)c2CN2CCCCC(N)C2)no1` (centres undefined) is 48.5%.
For the molecule `COCCO[C@@H]1CCN(C(=O)c2ccc(C)o2)[C@@H]1Cc1cnn(C)c1`, the INHIBITION was 21.6%.
The figure for `O=C(c1ccc(Sc2ccccn2)cc1)N1CCCSCC1` is -1.3%; for `Cc1cc(C)n(C2CN(CC(O)c3ccc(C(F)(F)F)cc3)C2)n1` (centres undefined) it is -24.2%; for `CCN(C)c1ncnc2c1CCN(CC1CCOC1)CC2` (centres undefined) it is 55.5%.
The figure for `COc1ncc(-c2cc(NC3CCCC3)nc3[nH]ccc23)c(OC)n1` is 66.7%; for `CC(NCc1cccc(Cl)c1)c1ccc(OCC(=O)NC2CC2)cc1` (centres undefined) it is 13.3%.
As for `O=C1N(CCO)CCCC12CCN(Cc1nnc(C3CC3)o1)C2` (centres undefined), the INHIBITION is reported as 61.1%.
`Cc1cc(CN2CCCC2c2noc(C(C)C)n2)on1` (centres undefined): the INHIBITION was found to be 47%.
With `COc1cccc(S(=O)(=O)CCN2CCN(CC(F)F)CC2)c1`, the INHIBITION was 28.2%.
As for `O=C(NCC1CC1)c1cc2c(s1)CCN2c1ncccn1`, the INHIBITION was found to be 75.6%.
For `CN(Cc1ccsc1)C(=O)CN1CCOC(Cn2cccn2)C1` (centres undefined) the value was 33%.
As for `Oc1nc(N2CCOCC2)nc2c1CCN(Cc1ccccc1)CC2`, the INHIBITION is 35.2%.
Consider `CN(Cc1ncc(-c2ccccc2C(=O)O)s1)c1ncccn1`, for which the INHIBITION is 12%.
Consider `Cc1ncc(COc2cccc3c2NC(=O)CO3)s1`, for which the INHIBITION was 8.05%.
As to `CCC(C)Oc1ccc(CNCCNS(C)(=O)=O)cc1Cl` (centres undefined), the INHIBITION is 60.2%.
For the molecule `CNC(=O)c1cn[nH]c1C1CCCN1C(=O)c1ccccn1` (centres undefined), the INHIBITION is reported as -20.6%.
Turning to `CCO[C@@H]1CO[C@@]2(CCCN(C(=O)COc3ccccc3OC)C2)C1`, the INHIBITION was 15.8%.
Consider `Cc1n[nH]c2c1C(c1ccc3c(c1)OCO3)SCC(=O)N2` (centres undefined), for which the INHIBITION was determined as 9.32%.
On to `CC(=O)NCCN1CCC(c2cccs2)CC1`, for which the INHIBITION is recorded as -19.4%.
For `CCOc1ncnc2c1CCN(C(=O)c1cnccn1)CC2`, the INHIBITION was -103%.
For `CCS(=O)(=O)N1CCC(c2nc(C)c(C)c(N3CCCC3)n2)CC1`, the INHIBITION was 22.35%.
